Assay results: PubChem BioAssay (NCATS)
Inconclusive results are not listed. Activity calls are given as the source filed them. Calls come from the whole dose curve; as a rule, active = well fitted curve in the direction sought with a large enough effect; inconclusive = small, poorly fitted or top-dose-only effect, or another doubt; inactive = no such curve, though single readings can be large; an effect the other way counts as inactive or inconclusive. Bridge positions count the residues as written; N and C are the ends. Square brackets hold non-standard residues; d marks the D form. Side chains are listed from the residue outwards. Peptide text beside a SMILES is read from it. * marks the point of attachment. Phg(4-OMe) = COc1ccc([C@H](N)C(=O)O)cc1; d(aIle) = CC[C@H](C)[C@@H](N)C(=O)O; d(aThr) = C[C@@H](O)[C@@H](N)C(=O)O; NMeF = CN[C@@H](Cc1ccccc1)C(=O)O; Isobutyryl = CC(C)C(=O)*

Tests used:
[1] = OV-KATE Cancer Cell Toxicity qHTS against the NCATS CANVASS Library (AID 1347345); note: potency is the fitted concentration of half-maximal effect
Outline: (§1)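 Cells were seeded at 1000 per well, allowed 4 h at 37 degrees C/5% CO2, then pin-treated with an 11-point compound series. After 72 h, viability was read as CellTiter-Glo luminescence following 15min at room temperature.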

[2] = HPAF-II Cancer Cell Toxicity qHTS against the NCATS CANVASS Library (AID 1347346); note: nearly all actives have a fitted effect of over 55% in size; note: potency is the fitted concentration of half-maximal effect
Outline: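 Cytotoxicity read-out was CellTiter-Glo luminescence after 72 h at 37 degrees C exposure of HPAF-II cells (1000/well) to compounds in an 11-point titration.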

[3] = UWB1.289-WTBRCA1 Cancer Cell Toxicity qHTS against the NCATS CANVASS Library (AID 1347354); note: potency is the fitted concentration of half-maximal effect
Outline: (§2)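 Toxicity was measured as CellTiter-Glo luminescence after 72 h exposure to an 11-point compound series. Compound was added to 1000 cells/well 4 h after seeding.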

[4] = SDT Cancer Cell Toxicity qHTS against the NCATS CANVASS Library (AID 1347365); note: nearly all actives have a fitted effect of over 60% in size; note: potency is the fitted concentration of half-maximal effect
Outline: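 Cytotoxicity taken from CellTiterGlo ATP luminescence after 72 hr at 37C, 5% CO2. Canine glioma line SDT, 500 cells/well, treated at 11 concentrations; bortezomib dose series as control.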

[5] = qHTS for ATAD5 Agonist screened against the NCATS CANVASS Library (AID 1347367);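 note: luciferase reporter driven by ATAD5 which rises upon DNA damage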
Outline: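 Luciferase reporter under ATAD5 control, stably integrated in HEK293T cells (2000/well). Compounds (11 points) incubated 16 h at 37C; viability read first by CellTiter-Fluor, then luminescence reporting ATAD5 activation. MMS positive control.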

[6] = biological target: Nuclear receptor subfamily 1 group I member 3 (Homo sapiens) (UniProt Q14994); assay: qHTS for Constitutive Androstane Receptor (CAR) Antagonist screened against the NCATS CANVASS Library (AID 1347372); note: potency is the fitted concentration of half-maximal effect
Outline: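 Antagonist mode: compound added alongside 50 nM CITCO to HepG2-hCAR-CYP2B6 reporter cells, 24hr at 37C. Viability by CellTiter-Fluor fluorescence, then CAR-driven luciferase by ONE-Glo luminescence.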

[7] = biological target: Nuclear receptor subfamily 1 group I member 3 (Homo sapiens) (UniProt Q14994); assay: qHTS for Constitutive Androstane Receptor (CAR) Agonist screened against the NCATS CANVASS Library (AID 1347373);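 note: every well also contained 1.5 µM PK11195 alongside the test compound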; note: potency is the fitted concentration of half-maximal effect
Outline: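 Agonist mode with 1.5uM PK11195 present: compounds for 24hr on HepG2-hCAR-CYP2B6 cells. CellTiter-Fluor fluorescence (ex 405, em 540 nm) gives viability; ONE-Glo luminescence reports CAR activation.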

[8] = qHTS for Hypoxia signaling pathway (HIF-1) antagonists against the NCATS CANVASS Library (AID 1347374); note: nearly all actives have a fitted effect of over 60% in size; note: potency is the fitted concentration of half-maximal effect
Outline: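 Antagonism scored as loss of CoCl2-driven (60 uM stock added) HRE beta-lactamase signal, read by CCF4 FRET at 460/530 nm. Compounds were tested in an 11-point series on ME-180 reporter cells for 17 hrs at 37C, with parallel CellTiter-Glo cytotoxicity.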

[9] = qHTS for Hypoxia signaling pathway (HIF-1) agonists against the NCATS CANVASS Library (AID 1347375)
Outline: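 Beta-lactamase reporter under HRE control in ME-180 cells; compounds (11-point qHTS series) added after 5 hrs plating, then 17 hrs at 37C. FRET substrate read after 2 hr; same-well CellTiter-Glo luminescence gave viability and normalization.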

[10] = UWB1.289 Cancer Cell Toxicity qHTS against the NCATS CANVASS Library (AID 1347347); note: nearly all actives have a fitted effect of over 60% in size; note: potency is the fitted concentration of half-maximal effect
Outline: as §1

[11] = Panc-1005 Cancer Cell Toxicity qHTS against the NCATS CANVASS Library (AID 1347349); note: nearly all actives have a fitted effect of over 60% in size; note: potency is the fitted concentration of half-maximal effect
Outline: as §1

[12] = U-118MG Cancer Cell Toxicity qHTS against the NCATS CANVASS Library (AID 1347351); note: potency is the fitted concentration of half-maximal effect
Outline: as §1

[13] = COV-362 Cancer Cell Toxicity qHTS against the NCATS CANVASS Library (AID 1347352); note: potency is the fitted concentration of half-maximal effect
Outline: as §2

[14] = DH5-alpha competent E. coli microbial cell viability qHTS against the NCATS CANVASS Library (AID 1347377); conditions: outcome: dose series up to 46.1 µM unless noted
Outline: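 Bacterial viability as ATP-dependent luminescence (BacTiter-Glo), read after overnight 37 °C exposure of DH5-alpha competent E. coli to compounds in 11-point titration.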

[15] = Secretion counterscreen for inhibitors of the SERCaMP assay screened against the NCATS CANVASS Library (AID 1347390);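 note: light from luciferase secreted into medium read as a measure of general secretion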; note: potency is the fitted concentration of half-maximal effect
Outline: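 SH-SY5Y cells with constitutively secreted GLuc reporter, 1000 cells/well, treated 20 h at 37C with compounds at 0.001 - 77 uM final; secreted luciferase read as luminescence after coelenterazine; Brefeldin A as positive control.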

[16] = qHTS for inhibitors of ER calcium dysfunction: SERCaMP assay screened against the NCATS CANVASS Library (AID 1347393); note: nearly all actives have a fitted effect of over 40% in size; note: potency is the fitted concentration of half-maximal effect
Outline: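 Thapsigargin-induced ER calcium depletion drives GLuc-SERCaMP secretion from SH-SY5Y cells; compounds given 16 h beforehand were scored by lowered coelenterazine luminescence after 4 h challenge.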

[17] = qHTS for inhibitors of Wild type Zika virus screened against the NCATS CANVASS Library (AID 1347396);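 note: ATP luminescence of surviving cells so rescue from viral cell killing; series mostly up to about 46 µM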
Outline: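 Vero 766 cells, 1000/well, o/n attach; cpds pin-transferred (11-pt qHTS); WT Zika added; 72 h, 37C, 5% CO2; CellTiter Glo lumi. Uninfected + vehicle = 100% inhibition.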

[18] = SW1088 Cancer Cell Toxicity qHTS against the NCATS CANVASS Library (AID 1347350); note: nearly all actives have a fitted effect of over 75% in size; note: potency is the fitted concentration of half-maximal effect
Outline: as §1

[19] = HEK-293 Cancer Cell Toxicity qHTS against the NCATS CANVASS Library (AID 1347355); note: nearly all actives have a fitted effect of over 65% in size; note: potency is the fitted concentration of half-maximal effect; for outcome: series mostly up to about 46 µM
Outline: as §2

[20] = KB-8-5-11 Cancer Cell Toxicity qHTS against the NCATS CANVASS Library (AID 1347364); note: nearly all actives have a fitted effect of over 75% in size; note: potency is the fitted concentration of half-maximal effect
Outline: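 Viability read as CellTiter-Glo luminescence after 72 h at 37 °C, 5% CO2. 11-point compound series on 500 KB-8-5-11 cells/well in DMEM/10% FBS. Follow-up plating included 1 uM tariquidar in the medium.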

Measured: Potency

Nuclear receptor subfamily 1 group I member 3 (Homo sapiens), sequence (Q14994 whole entry, looked up): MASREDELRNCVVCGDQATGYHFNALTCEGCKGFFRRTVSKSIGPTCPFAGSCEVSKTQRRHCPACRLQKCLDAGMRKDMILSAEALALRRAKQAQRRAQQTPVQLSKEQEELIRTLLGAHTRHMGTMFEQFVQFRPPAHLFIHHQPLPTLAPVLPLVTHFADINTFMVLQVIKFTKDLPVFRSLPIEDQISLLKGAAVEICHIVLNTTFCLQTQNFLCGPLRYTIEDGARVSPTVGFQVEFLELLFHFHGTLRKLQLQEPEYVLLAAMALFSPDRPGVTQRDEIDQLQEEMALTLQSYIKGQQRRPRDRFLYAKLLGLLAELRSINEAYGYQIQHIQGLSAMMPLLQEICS

O[C@H]1c2ccccc2-c2c3c(cc4c2[C@@H]1NCC4)OCO3
inactive: [1] | [3] | [5] | [7] | [9]
active: [2] 18.8 µM | [4] 18.7 µM | [6] 16.6 µM | [8] 18.8 µM

CCC(=O)N[C@@H](C[C@H](C)C(Cl)(Cl)Cl)C(=O)N1C(=O)C=C(OC)[C@@H]1CC(C)C
inactive: [1] | [10] | [11] | [12] | [13] | [3] | [5] | [8] | [9] | [14] | [15] | [16] | [17]

Cc1occ2c1C(=O)c1c(cc(O)c(O)c1O)C2=O
inactive: [1] | [3] | [5] | [6] | [7] | [9] | [14] | [15] | [17]
active: [18] 5.95 µM | [12] 13.3 µM | [4] 1.05 µM

COc1cc2c(c(O)c1O)C(=O)c1c(coc1C)C2=O
active: [1] 6.66 µM | [10] 13.3 µM | [11] 9.43 µM | [18] 9.43 µM | [12] 21.1 µM | [13] 13.3 µM | [3] 18.8 µM | [19] 9.35 µM | [4] 14.8 µM | [8] 5.29 µM | [15] 27.2 µM
inactive: [20] | [5] | [6] | [9] | [14] | [16] | [17]

CC(=O)O[C@H]1c2ccccc2-c2c3c(cc4c2[C@@H]1N(C(C)=O)CC4)OCO3
inactive: [1] | [12] | [13] | [3] | [4] | [5] | [6] | [7] | [8] | [9] | [14] | [15] | [17]
active: [18] 26.6 µM | [16] 34.3 µM

COc1cc2c(cc1OC)[C@@H](c1ccc3c(c1)OCO3)C(C)C(C)C2=O (some centres not stated)
inactive: [1] | [12] | [13] | [3] | [4] | [5] | [6] | [9] | [14] | [15] | [17]
active: [20] 18.7 µM | [7] 18.6 µM

CC(C)=CCC[C@]12c3cc4c(cc3CC[C@@]1(C)[C@H](C)CC[C@@H]2O)[nH]c1ccccc14
inactive: [1] | [12] | [13] | [3] | [4] | [7] | [9] | [14] | [15] | [17]

CC[C@H](C)[C@H]1NC(=O)[C@@H](NC(=O)C(C)C)[C@@H](C)OC(=O)[C@H](COC(=O)CNC(C)=O)NC(=O)[C@@H]([C@@H](C)O)NC(=O)[C@H](Cc2ccccc2)N(C)C(=O)[C@H](c2ccc(OC)cc2)NC1=O (Isobutyryl-T[d(aIle)][Phg(4-OMe)][NMeF][d(aThr)]S([Gly-Ac]); ester 1-C)
inactive: [1] | [10] | [11] | [18] | [12] | [13] | [3] | [19] | [20] | [4] | [5] | [6] | [7] | [8] | [14] | [15] | [17]

COc1cc(/C=C/C(=O)OC[C@@H](Cc2ccc(O)c(OC)c2)[C@@H](COC(=O)/C=C/c2ccc(O)c(OC)c2)Cc2ccc(O)c(OC)c2)ccc1O
inactive: [5] | [6] | [14]
active: [2] 8.41 µM | [10] 10.6 µM | [11] 9.43 µM | [18] 8.41 µM | [12] 10.6 µM | [13] 18.8 µM | [19] 11.8 µM | [20] 13.2 µM | [8] 7.47 µM | [15] 38.4 µM | [16] 3.43 µM

C[C@]12CCC[C@](C)(C(=O)O)[C@@H]1CC[C@@]1(C)c3cocc3CC[C@H]21
inactive: [1] | [10] | [18] | [12] | [13] | [3] | [19] | [20] | [4] | [7] | [8] | [9] | [14] | [15] | [16] | [17]

C=C[C@](Cl)(CBr)CCC=C(C)C
inactive: [2] | [10] | [11] | [18] | [12] | [13] | [3] | [19] | [20] | [4] | [7] | [8] | [9] | [14] | [15] | [17]

O=C1CC2OCC=C3CN4C5CC3C2[C@@H]2N1c1ccccc1[C@]52C[C@@H]4C1=C[C@H]2C3CC4N(CC[C@@]45c4ccccc4N(C1=O)[C@@H]25)C/C3=C/CO (some centres not stated)
active: [2] 21.1 µM | [11] 16.8 µM | [19] 16.6 µM | [20] 18.7 µM | [4] 20.9 µM | [7] 11.7 µM
inactive: [1] | [3] | [5] | [6] | [9] | [14] | [15] | [17]
